Source: PubChem BioAssay
JMJD2A Tudor = inhibitors of human JMJD2A Tudor domain; O75164; AlphaScreen JMJD2A-Tudor / H3K4me3 peptide binding; Potency, µM (series often up to 114 µM), without a hit: at the highest dose activity change, negative = inhibition, actives largely listed as inhibitors; 390,000 tested, 4.4% active; AID 504339; also: % is scaled to controls: 0 for no effect and ±100 for the full control effect; nearly all actives have a fitted effect of over 50% in size
L3MBTL1 block = inhibitors of human L3MBTL1; Q9Y468; AlphaScreen L3MBTL1–H3K9me1 peptide binding; Potency, µM (series often up to 57.1 µM), for inactives: at the highest dose activity, negative = inhibition, usual class: inhibitors; 230,000 tested, 0.66% active; also: % is scaled to controls: 0 for no effect and ±100 for the full control effect; nearly all actives have a fitted effect of over 60% in size
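AlphaScreen assay: L3MBTL1 (50 nM final) was preincubated 30 min at room temperature with biotinylated H3(1-15)K9me1 peptide (75 nM final), then 30 min with library compounds; streptavidin donor and nickel chelate acceptor beads (10 ug/mL final) added, 30 min dark.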
BAZ2B block = inhibitors of human BAZ2B bromodomain; Q9UIF8; AlphaScreen BAZ2B-H3K14Ac peptide displacement; Potency, µM (highest dose often 114 µM), inactives show at the highest dose activity change, negative = inhibition, actives largely listed as inhibitors; 360,000 tested, 4.4% active; also: % is scaled to controls: 0 for no effect and ±100 for the full control effect; nearly all actives have a fitted effect of over 60% in size
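Inhibition is scored as reduced AlphaScreen emission. The BAZ2B/b-H3(5-23)K14Ac complex (50 nM each) in PBS pH 7.4, 0.01% Tween-20 meets compound (up to 110 uM) for 30 min at RT before bead addition.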
HP1b chromo inh = HP1-beta chromodomain-methylated histone interaction inhibition; 390,000 tested, 0.56% active; Potency, µM (titrated, usually from 114 µM), without a hit: at the top dose activity change, negative = inhibition, usual class: inhibitors; P83916; AID 540317; AlphaScreen HP1-beta / biotin-H3K9me3 peptide binding; also: nearly all actives have a fitted effect of over 70% in size
Target sequence (P83916 whole entry, looked up): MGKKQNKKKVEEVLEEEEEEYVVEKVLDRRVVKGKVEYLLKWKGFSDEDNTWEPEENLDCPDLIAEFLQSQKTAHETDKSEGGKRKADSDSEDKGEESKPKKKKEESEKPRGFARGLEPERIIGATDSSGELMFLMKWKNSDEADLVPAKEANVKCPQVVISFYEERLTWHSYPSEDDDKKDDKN
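Compound inhibition of the preformed complex between 50 nM HP1-beta and 50 nM biotinylated H3K9me3 peptide was read by AlphaScreen. Buffer was PBS pH 7.4 with 0.01% Tween-20. Incubations ran 30 min at room temperature, with 10 ug/mL donor/acceptor beads.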
G9a inh = blocks human histone lysine methyltransferase G9a. Q96KQ7. G9a H3K9 monomethylation, AlphaScreen, 2 h. Potency, µM (series often up to 102 µM), for the others: top-dose activity, negative = inhibition, hits mostly inhibitors. 350,000 tested, 8.8% active. AID 504332; also: % is scaled to controls: 0 for no effect and ±100 for the full control effect; nearly all actives have a fitted effect of over 75% in size
Target sequence (Q96KQ7 913-1193 limits assumed): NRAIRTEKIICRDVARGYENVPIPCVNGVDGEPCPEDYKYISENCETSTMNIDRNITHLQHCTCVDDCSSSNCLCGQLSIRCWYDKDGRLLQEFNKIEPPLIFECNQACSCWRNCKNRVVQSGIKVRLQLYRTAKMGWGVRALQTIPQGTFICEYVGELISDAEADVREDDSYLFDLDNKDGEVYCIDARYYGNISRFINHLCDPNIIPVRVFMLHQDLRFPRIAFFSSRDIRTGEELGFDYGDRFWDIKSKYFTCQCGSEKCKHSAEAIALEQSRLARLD
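Methyltransferase reactions run at room temperature for 2 h (20 nM enzyme, 500 nM biotin-H3K9 peptide, 20 uM SAM) after a 15 min compound preincubation; product detected by AlphaScreen beads and anti-H3K9me1 antibody.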
Sfp PPTase inh = Sfp phosphopantetheinyl transferase inhibition | Biochemical Sfp PPTase activity, qHTS | Potency, µM, inactives show largest response in the series, negative = inhibition, hits mostly inhibitors | 310,000 tested, 3.5% active;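 also: the enzyme is Sfp with the accession as filed and its product quenches rhodamine fluorescence; 0% = enzyme reaction without inhibitor and -100% = no enzyme wells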
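Fluorescence-quenching assay with 15 nM Sfp, 5 uM rhodamine-CoA and 12.5 uM BHQ-2-labelled ybbR peptide in pH 7.6 Hepes/MgCl2 buffer. Enzyme was pre-incubated with compound for 15 min at room temperature. Rate was taken from the 30-min fluorescence change (525/598 nm).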
The depositor's hits bear a star; ? = inconclusive; . = not tested or not shown; ! = a repeat was not active; [ ] = another dose, or the depositor's remark. An excerpt weighted towards active compounds, which were near 12% of everything screened. Calls follow the shape of the dose curve; as a rule, active = well fitted curve in the direction sought with a large enough effect; inconclusive = small, poorly fitted or top-dose-only effect, or another doubt; inactive = no such curve, though single readings can be large; an effect the other way counts as inactive or inconclusive. Potency is read from the fitted curve at half-maximal effect.

SMILES | JMJD2A Tudor | L3MBTL1 block | BAZ2B block | HP1b chromo inh | G9a inh | Sfp PPTase inh
NCCCC[C@H](N)C(=O)N[C@@H](CCCN=C(N)N)C(=O)N1CCC[C@H]1C(=O)N1CCC[C@H]1C(=O)NCC(=O)N[C@@H](Cc1ccccc1)C(=O)N[C@@H](CO)C(=O)N1CCC[C@H]1C(=O)N[C@@H](Cc1ccccc1)C(=O)O | . | . | . | . | . | 6%
COc1ccccc1Nc1nc(-c2ccccc2F)nc2ccccc12 | 120% | . | 105% | 162% | 109%[59 µM] | .
O=[N+]([O-])c1ccc(-c2nc(Nc3cccc(O)c3)c3ccccc3n2)cc1 | -26% | . | -18% | 29% | -5% | 4%
Cc1ccc(NC(=O)N2CCN(c3nnc(C)c4c(C)n(-c5ccccc5)nc34)CC2)cc1Cl | -11% | . | -13% | 5% | -1%[59 µM] | .
Clc1cccc2c1CCN(Cc1nc(-c3cnccn3)no1)C2 | 0% | -3% | -19% | 18% | 40µM* | 22%
O=C1c2oc3ccccc3c(=O)c2C(c2cccnc2)N1CCCN1CCOCC1 (stereo unspecified) | -5% | 3% | 1% | 52% | -40%[59 µM] | 12%
Cc1cc(C)cc(NC(=O)CNS(=O)(=O)c2ccc3nc(C)sc3c2)c1 | -14% | . | 19% | 52% | 0%[59 µM] | .
Nc1nc(-c2ccco2)cs1 | -7% | 3% | -5% | 11% | 45µM* | 50µM*
CC(C)C[C@@H](N)C(=O)O | . | . | . | . | 37%[59 µM] | -7%
OC(CNCc1ccco1)Cn1c2ccccc2c2ccccc21 (stereo unspecified) | ? | -1% | ? | -9% | 50µM* | 7%
O=C(Nc1ccc2oc(-c3cccnc3)nc2c1)c1ccc(-c2ccccc2)o1 | ? | . | ? | -20% | 11µM* | .
COCCn1c(C)cc(C2=NNC(=Nc3ccccc3F)SC2)c1C | 89µM* | . | ? | -24% | 7.9µM* | 35µM*
O=S(=O)(c1ccc2c(c1)OCCO2)N1CCN(S(=O)(=O)c2cccc(Cl)c2F)CC1 | -15% | . | . | . | . | .
Cc1cccc2sc(NC(=O)c3ccc(NS(=O)(=O)c4cccs4)cc3)nc12 | -29% | -1% | -36% | -5% | ? | -9%
Cc1nnsc1C(=O)N/N=C/c1ccc2ccccc2c1O | ? | 2µM* | 1.4µM* | 13% | 40µM* | 6%
O=C(O)c1cccc(Nc2nc(-c3ccc([N+](=O)[O-])cc3)nc3ccccc23)c1 | -30% | . | 56µM* | 12% | ? | -7%
COc1ccc(NC(=O)CCCn2cnc3ccccc3c2=O)c(OC)c1 | -18% | . | -10% | 4% | -2% | 4%
O=[N+]([O-])c1ccc(C(=S)N2CCCC2)cc1 | -8% | -11% | ? | 16% | -113%[59 µM] | 50µM*
S=C(Nc1ccc(Br)cc1)N1CCn2cccc2C1c1cccnc1 (stereo unspecified) | ? | ? | ? | -23% | ? | 10%
Oc1cccnc1CN1CCCCC1 | -11% | . | . | 53% | . | .
Cc1sc2ncnc(N3CCCC(C)C3)c2c1C (stereo unspecified) | 19% | 4% | -9% | 55% | 56µM* | 13%
Cc1cccc(OCCNc2cc(N3CCN(C)CC3)ccc2[N+](=O)[O-])c1 | 40µM* | -11% | ? | 50µM* | 17%[59 µM] | -10%
Cc1ccc(NC(=O)C2CCCN2C(=O)Oc2ccccc2)c(C)c1 (stereo unspecified) | -9% | 20% | -9% | 49% | . | -13%
CCCCCC(=O)NNC1CC(=O)N(c2ccccc2)C1=O (stereo unspecified) | -13% | -2% | 2% | 1% | 6%[59 µM] | 14%
S=C(c1cn(Cc2ccccc2)c2ccccc12)N1CCOCC1 | ? | . | ? | -13% | 25µM* | 14%
Cc1c(C2=CCN(S(=O)(=O)c3ccc(Br)cc3)CC2)c2ccccc2n1C | -30% | -6% | ? | -7% | 40µM* | -21%
O=C(NNC(=O)c1cccc(-n2cccc2)c1)c1ccc(F)cc1 | ? | 22µM* | 40µM* | -22% | 1%[12.7 µM] | .
